Several values for one entry are separate records, joined by “and”; a condition that tells them apart may be missing. Identical values can stand only once. Inconclusive results are not listed. Activity calls are given as the source filed them. The call rests on the fitted dose curve; in most records, active means well fitted inhibition curve with a large enough effect; inconclusive means small, poorly fitted or top-dose-only effect; inactive means flat fitted curve, though single readings scatter.
How the values were obtained:
CRL-7250 = normal cell line; assay: Cytotoxic Profiling of Annotated Libraries Using Quantitative High-Throughput Screening (AID 1296008); conditions: Five cell lines viability, CellTiter-Glo ATP luminescence, 48-72 h; max response: stronger effect = lower value; further: potency means the concentration at half of the fitted maximal effect; on max response: on the % scale 0 is the no-effect control and ±100 the full control effect
How it was run: (§1)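 Compounds were pin-transferred onto cells and incubated 48 or 72 hr at 37 degree Celsius, 95% humidity. CellTiter-Glo was added, plates sat 10 min at room temperature, then ATP-coupled luminescence was imaged as the viability read-out.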

HEK293 = assay: as above; conditions: Five cell lines viability, CellTiter-Glo ATP luminescence, 48-72 h; max response: stronger effect = lower value
How it was run: as §1

PC15 = assay: qHTS profiling for inhibitors of Plasmodium falciparum proliferation (AID 504749);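 further: 0% = DMSO vehicle and full inhibition = artemisinin control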; conditions: P. falciparum in erythrocytes, SYBR Green DNA, 72 h; series mostly up to 28.7 µM
How it was run: (§2)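 P. falciparum-infected erythrocytes (0.3% parasitemia, 2.5% hematocrit final) were exposed to compounds for 72 h at 37 C in 5% CO2, then lysed with SYBR Green buffer overnight at room temperature; parasite DNA fluorescence was normalized to artemisinin and DMSO controls.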

PC26 = assay: as above; conditions: P. falciparum in erythrocytes, SYBR Green DNA, 72 h; series mostly up to 28.7 µM
How it was run: as §2

PC49 = assay: as above; conditions: P. falciparum in erythrocytes, SYBR Green DNA, 72 h; series mostly up to 28.7 µM
How it was run: as §2

SC27B = assay: as above; conditions: P. falciparum in erythrocytes, SYBR Green DNA, 72 h; series mostly up to 28.7 µM
How it was run: as §2

TAB109 = assay: as above; conditions: P. falciparum in erythrocytes, SYBR Green DNA, 72 h; series mostly up to 28.7 µM
How it was run: as §2

TAB113 = assay: as above; conditions: P. falciparum in erythrocytes, SYBR Green DNA, 72 h; series mostly up to 28.7 µM
How it was run: as §2

TAB165 = assay: as above; conditions: P. falciparum in erythrocytes, SYBR Green DNA, 72 h; series mostly up to 28.7 µM
How it was run: as §2

W2 = assay: as above; conditions: P. falciparum in erythrocytes, SYBR Green DNA, 72 h; series mostly up to 28.7 µM
How it was run: as §2
Further: nearly all actives have a fitted effect of over 60% in size.

O=C(N[C@H]1CN2CCC1CC2)c1ccc(Cl)cc1
inactive: outcome (CRL-7250) | max response (HEK293) -12.5% | outcome (HEK293)

C#CC1(O)CCC2C3CCC4=CC(=O)CCC4(C)C3CCC21C (stereo unspecified)
inactive: Potency (PC15) | Potency (PC26) | Potency (PC49) | Potency (SC27B) | Potency (TAB109) | Potency (TAB113) | Potency (TAB165) | Potency (W2) | max response (CRL-7250) -20.8% | max response (HEK293) -10.4%

CC(=O)Nc1ccc(OC[C@](C)(O)C(=O)Nc2ccc([N+](=O)[O-])c(C(F)(F)F)c2)cc1
inactive: max response (CRL-7250) -1.8% and -4.07% | max response (HEK293) -11.2% | outcome (HEK293)

CC(O)=C(C#N)C(=O)Nc1cc(Br)ccc1Br
inactive: max response (CRL-7250) 1.28% | max response (HEK293) -1.81%

OCCCBr
inactive: max response (CRL-7250) -6.12% | outcome (HEK293)

CCN1CCN(C(=O)Cc2ccc(Nc3ncc(F)c(Nc4ccc(C(=O)Nc5ccccc5Cl)cc4)n3)cc2)CC1
active: Potency (CRL-7250) 26.4 µM and 16.4 µM | Potency (HEK293) 3.72 µM and 2.59 µM

CC1(N2CCC(n3c([C@@H]4CCCNC4)nc4ccccc43)CC2)CCCCCCC1
active: Potency (CRL-7250) 14.8 µM | Potency (HEK293) 4.69 µM and 7.31 µM

Cc1c(N)nc([C@H](CC(N)=O)NC[C@@H](N)C(N)=O)nc1C(=O)N[C@H](C(=O)N[C@@H](C)[C@H](O)[C@@H](C)C(=O)N[C@@H](C(=O)NCCc1nc(-c2nc(C(=O)NCCC[S+](C)C)cs2)cs1)[C@@H](C)O)C(O[C@H]1O[C@H](CO)[C@H](O)[C@@H](O)[C@@H]1O[C@H]1O[C@H](CO)[C@@H](O)[C@H](OC(N)=O)[C@H]1O)c1cnc[nH]1 (stereo partly specified)
active: Potency (CRL-7250) 10.5 µM | Potency (HEK293) 526 nM

Reference: PubChem BioAssay (NCATS)
